Rows were chosen to be rich in hits. Some 5.1% of all compounds tested hit in one or more screens of this group.
Tau fluor cs: counter-screen for tau fibril formation inhibitors; 0.93% of 280,000 active; Potency, µM (top dose mostly 57.7 µM), without a hit: at the top dose activity change, negative = decrease; tau K18 P301L Alexa594 fluorescence, heparin fibrillization; note: potency is the fitted concentration of half-maximal effect; nearly all actives have a fitted effect of over 55% in size
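Human K18 P301L tau (15 uM unlabeled plus 0.24 uM Alexa 594-labeled, final) in 100 mM sodium acetate pH 7 was mixed with compound and 20 uM heparin and incubated 6 hr at 37 C.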
JMJD2E inh: JMJD2E (human) inhibition; JMJD2E catalytic domain, FDH-coupled NADH fluorescence (FDH is formaldehyde dehydrogenase); Potency, µM (top dose mostly 57.1 µM), inactives show top-dose activity change, negative = inhibition, most hits filed as inhibitors; 1.6% of 230,000 active; active = well fitted inhibition curve with a large enough effect, not every such curve was filed as active; inconclusive = small, poorly fitted or top-dose-only effect, or another doubt; inactive = no such curve, though single readings can be large or run the other way;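 note: potency is the fitted concentration of half-maximal effect; 0% = wells with enzyme and -100% = buffer wells without enzyme; nearly all actives have a fitted effect of over 50% in size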
PNC inhibitor: blocks assembly of the perinucleolar compartment. 3.1% of 140,000 active. AID 2417. PC3M PTB-GFP, PNC prevalence imaging, 16 h; stronger effect = lower value. activity change (PNC), negative = inhibition, % at 10 µM;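 active = readout at or below -70, meaning at least 70% loss of cells showing the perinucleolar compartment, a nuclear body marking cancer cells; inconclusive = readout between -30 and a set limit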;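 note: plate controls were DMSO wells for no effect and camptothecin positive control wells for full effect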
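PC3M cells stably expressing PTB-GFP, 750–1000 cells/well, treated 16 h at 37 °C with compound (23 nl of library stock), in duplicate. After paraformaldehyde fixation and Hoechst stain, imaged at 20x; PNC prevalence scored by image analysis.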
Tau fibril ThT: blocks human tau fibril formation measured by thioflavin T; P10636; recombinant tau K18 P301L (four-repeat tau fragment), heparin-induced fibrillization, ThT fluorescence; Potency, µM (doses to about 57.4 µM), inactives show at the top dose activity, negative = inhibition, actives largely listed as inhibitors; 2.1% of 270,000 active; note: potency is the fitted concentration of half-maximal effect; nearly all actives have a fitted effect of over 55% in size
Target sequence (P10636 561-689 P618L limits assumed): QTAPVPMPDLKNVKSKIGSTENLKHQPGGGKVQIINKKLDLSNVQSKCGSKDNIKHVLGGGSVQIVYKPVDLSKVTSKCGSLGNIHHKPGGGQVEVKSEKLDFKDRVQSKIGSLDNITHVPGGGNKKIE
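Aggregation was driven by heparin (20 uM final) acting on recombinant tau […] bearing P301L in 100 mM sodium acetate pH 7; fibrils were detected with Thioflavin T.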
Tau fibril FP: tau fibrillization inhibition (FP); 0.39% of 280,000 active; P10636; Potency, µM (doses to about 57.7 µM), for inactives: at the top dose activity, negative = inhibition, hits mostly inhibitors; K18 P301L tau heparin fibrillization, Alexa594 FP, 6 h; note: potency is the fitted concentration of half-maximal effect; nearly all actives have a fitted effect of over 55% in size
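Quantitative HTS format: compounds meet 15 uM recombinant K18 P301L tau and Alexa 594-tau tracer in 100 mM sodium acetate pH 7; 20 uM heparin triggers fibrillization at 37 C over 6 hr; FP gives the signal.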
NPSR antagonist: neuropeptide S receptor (human) antagonism, cAMP; AID 1461; 1% of 220,000 active; CHO-NPSR cells, cAMP TR-FRET, antagonist mode; Q6W5P4; Potency, µM (top dose mostly 38.3 µM), for the others: at the top dose activity change, negative = inhibition, hits mostly inhibitors; note: potency is the fitted concentration of half-maximal effect; nearly all actives have a fitted effect of over 50% in size
Target sequence (Q6W5P4 whole entry, looked up): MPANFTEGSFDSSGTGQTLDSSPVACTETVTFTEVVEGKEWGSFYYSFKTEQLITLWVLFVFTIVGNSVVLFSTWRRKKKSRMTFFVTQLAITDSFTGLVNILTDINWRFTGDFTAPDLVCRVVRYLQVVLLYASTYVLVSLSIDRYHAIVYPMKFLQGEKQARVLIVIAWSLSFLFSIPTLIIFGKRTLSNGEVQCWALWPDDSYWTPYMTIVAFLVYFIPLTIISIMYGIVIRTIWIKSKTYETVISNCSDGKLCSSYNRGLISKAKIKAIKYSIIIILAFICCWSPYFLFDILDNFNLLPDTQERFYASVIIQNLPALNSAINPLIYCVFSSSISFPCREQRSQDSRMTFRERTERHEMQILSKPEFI
An asterisk follows results filed as active; [ ] = remark or other dose. Unless noted, calls come from the whole dose curve; as a rule, active = well fitted curve in the direction sought with a large enough effect; inconclusive = small, poorly fitted or top-dose-only effect, or another doubt; inactive = no such curve, though single readings can be large; an effect the other way counts as inactive or inconclusive. Unless noted, % is set by controls: 0 for no effect and ±100 for the full control effect.

Screening Cc1cc(/C=C2/C(=O)NN(c3ccccc3)C2=O)c(C)n1-c1ccc(O)cc1 returned Tau fluor cs -22.3%, JMJD2E inh -7.1%, PNC inhibitor 91.3, Tau fibril ThT 12.6µM*, Tau fibril FP 10.8% and NPSR antagonist -17.4%.
For COc1c(O)c(O)cc2c1oc1c3cc(C)ccc3oc(=O)c21 the results were Tau fluor cs 10µM*[quencher], JMJD2E inh 20µM*, Tau fibril ThT 8.91µM* and Tau fibril FP inconclusive.
Screening CC(C)c1cnc2c(c1SCC(=O)Nc1cccc(F)c1)c(=O)n(C)c(=O)n2C returned Tau fluor cs -23.4%, Tau fibril ThT 0.4% and Tau fibril FP -12.1%.
O=C1C2C3C=CC([C@@H]2C(=O)N1Cc1cccnc1)C31CC1 (some centres undefined) was read as Tau fluor cs 2.9%, JMJD2E inh 0.7%, PNC inhibitor 71.1, Tau fibril ThT 3.7%, Tau fibril FP -1.5% and NPSR antagonist 13.6%[46.1 µM].
For O=C(COc1cccc2cccnc12)N/N=C/c1ccccc1O the results were Tau fluor cs -10.0%, JMJD2E inh 7.94µM*, Tau fibril ThT inconclusive, Tau fibril FP -7.4% and NPSR antagonist inconclusive.
For Cc1ccc2c(c1)Cc1c(nc(-c3ccc(F)cc3)nc1SCC(=O)N1CCCCC1)O2 the results were Tau fluor cs -5.4%, Tau fibril ThT -0.3% and Tau fibril FP -6.5%.
`CCOC(=O)c1ccccc1NC(=O)Cn1c(=O)n(-c2ccc(CC)cc2)c(=O)c2c(C)c(C(=O)N(C)C)sc21` gave Tau fluor cs -1.1%, Tau fibril ThT 1.8% and Tau fibril FP -4.7%.
COc1ccccc1/C=N/NC(=O)c1ccccc1Cl was read as Tau fluor cs -6.4%, JMJD2E inh -5.8%, Tau fibril ThT 0.1%, Tau fibril FP -6.0% and NPSR antagonist 17.3%.
Screening Cc1cc(C)nc(SCC(=O)N/N=C/c2cccn2-c2cccc(C(F)(F)F)c2)n1 returned Tau fluor cs -3.0%, JMJD2E inh -5.3%, PNC inhibitor -108.4*, Tau fibril ThT -6.0%, Tau fibril FP 7.9% and NPSR antagonist -26.4%[46.1 µM].
For COc1ccc(Nc2ncc(C(=O)Nc3cccc(Cl)c3)c3ccccc23)cc1 the results were Tau fluor cs 8.91µM*[quencher], Tau fibril ThT inconclusive and Tau fibril FP 9.2%.
Cc1ccc(C(=O)/C=C/c2cn(CN3CCN(C)CC3)c3ccccc23)cc1 was read as Tau fluor cs 14.1µM*[quencher], JMJD2E inh inconclusive, PNC inhibitor 11.7, Tau fibril ThT inconclusive, Tau fibril FP -8.6% and NPSR antagonist inconclusive.
`O=C(NN1C(=O)CSC1=S)C(=O)NN1C(=O)CSC1=S` gave Tau fluor cs -3.8%, JMJD2E inh 8.91µM*, Tau fibril ThT inconclusive, Tau fibril FP -8.5% and NPSR antagonist 19.2%.
Cc1ccc(N2C(=O)C3C4C=CC(CNC(=S)Nc5ccc(F)cc5)(O4)C3C2=O)cc1 (centres undefined) was read as Tau fluor cs -2.2%, JMJD2E inh 4.3%, PNC inhibitor -80.2*, Tau fibril ThT -1.4%, Tau fibril FP 0.7% and NPSR antagonist 15.4%.
Screening N#C/C(C(N)=O)=c1/ccc2c(c1)N1C3=C(CCCC3)CC3CCCCC31N=2 (centres undefined) returned Tau fluor cs inconclusive, JMJD2E inh -20.4%, PNC inhibitor -19.4, Tau fibril ThT inconclusive, Tau fibril FP inconclusive and NPSR antagonist 10µM*.
COc1cccc(CN2CCN(c3cccc(C(F)(F)F)c3)CC2)c1OC was read as Tau fluor cs -11.6%, JMJD2E inh inconclusive, PNC inhibitor inconclusive, Tau fibril ThT -11.6%, Tau fibril FP 9.6% and NPSR antagonist 0.4%[46.1 µM].
For COC(=O)[C@H]1[C@H]2C[C@@H]3c4[nH]c5cc(OC)ccc5c4CCN3C[C@H]2C[C@@H](OC(=O)c2cc(OC)c(OC)c(OC)c2)[C@@H]1OC the results were Tau fluor cs 12.6µM*[quencher], JMJD2E inh inconclusive, Tau fibril ThT inconclusive, Tau fibril FP 6.6% and NPSR antagonist inconclusive.
Oc1ccc(-c2csc(-c3ccccc3)n2)cc1O was read as Tau fluor cs 15.8µM*[quencher], JMJD2E inh inconclusive, PNC inhibitor inconclusive, Tau fibril ThT 10µM*, Tau fibril FP -1.5% and NPSR antagonist -4.9%[46.1 µM].
For O=C1c2ccccc2C(=O)N1CCSc1n[nH]c(=S)s1 the results were Tau fluor cs -7.8%, JMJD2E inh inconclusive, PNC inhibitor -9.5, Tau fibril ThT -14.3%, Tau fibril FP -11.1% and NPSR antagonist -4.4%[46.1 µM].
